Measurements reported in PubChem BioAssay (Tox21).
Values joined by “and” are separate entries in the source; they are usually repeats but may differ in a detail not shown here. Equal entries are not always repeated. Results filed as inconclusive are left out. Where a structure was tested more than once in an assay, its records may differ in their call. Active and inactive are the calls of the source. The call rests on the fitted dose curve; in most records, active means well fitted curve in the direction sought with a large enough effect in the repeat runs; inconclusive means weak or mixed curves; inactive means no such curve, though single readings can be large; an effect the other way counts as inactive or inconclusive.

Experiments:
[1] = A CellTox Green Cytotoxicity Assay to monitor cytotoxicity in HEK293 cells - 40 hour (AID 1224871); further: nearly all actives have a fitted effect of over 45% in size; further: potency means the concentration at half of the fitted maximal effect
How it was run: (§1)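 Homogeneous no-lysis format: HEK293 cell suspension mixed with CellTox Green reagent, seeded, incubated 5 h at 37 C/5% CO2, then dosed by pintool with compound in DMSO.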

[2] = qHTS RealTime-Glo MT Cell Viability Assay in HEK293 cells - 16 hour (AID 1224872); further: nearly all actives have a fitted effect of over 50% in size; further: potency means the concentration at half of the fitted maximal effect
How it was run: (§2)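 Assay medium contained NanoLuc luciferase plus cell-permeant prosubstrate, added with HEK293 cells at 600 cells/well. After 5 h at 37 C/5% CO2 compounds were added; plates stayed at 37 C for 40 h with serial luminescence reads.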

[3] = qHTS RealTime-Glo MT Cell Viability Assay in HEK293 cells - 40 hour (AID 1224874); settings: RealTime-Glo luminescence; max response: stronger effect = lower value; further: nearly all actives have a fitted effect of over 50% in size; further: potency means the concentration at half of the fitted maximal effect
How it was run: (§3)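 Measured as luminescence from the same continuously cultured HEK293 wells at successive time points (0, 8, 16, 24, 32, 40 h) after compound addition. Reagent present from seeding; dosing at 5 h; incubation 37 C.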

[4] = A CellTox Green Cytotoxicity Assay to monitor cytotoxicity in HEK293 cells - 24 hour (AID 1224875); further: series mostly up to about 77 µM; nearly all actives have a fitted effect of over 45% in size
How it was run: as §1

[5] = A CellTox Green Cytotoxicity Assay to monitor cytotoxicity in HepG2 cells - 16 hour (AID 1224876); further: nearly all actives have a fitted effect of over 45% in size
How it was run: (§4)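 Fluorescent DNA-binding dye, 600 HepG2 cells/well, 5 h preincubation then compound in DMSO; same plates read at 0–40 h, 37 C.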

[6] = qHTS RealTime-Glo MT Cell Viability Assay in HepG2 cells - 32 hour (AID 1224877); further: nearly all actives have a fitted effect of over 55% in size
How it was run: (§5)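 qHTS, HepG2, 600 cells/well, RealTime-Glo (NanoLuc + prosubstrate) added with cells; 5 h preincubation; DMSO compound addition; 37 C; luminescence at 0/8/16/24/32/40 h.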

[7] = A CellTox Green Cytotoxicity Assay to monitor cytotoxicity in HepG2 cells - 24 hour (AID 1224878); further: nearly all actives have a fitted effect of over 45% in size
How it was run: as §4

[8] = A CellTox Green Cytotoxicity Assay to monitor cytotoxicity in HepG2 cells - 40 hour (AID 1224879); further: nearly all actives have a fitted effect of over 40% in size
How it was run: as §4

[9] = qHTS RealTime-Glo MT Cell Viability Assay in HEK293 cells - 0 hour (AID 1224880); further: nearly all actives have a fitted effect of over 45% in size; further: potency means the concentration at half of the fitted maximal effect
How it was run: as §3

[10] = A CellTox Green Cytotoxicity Assay to monitor cytotoxicity in HEK293 cells - 32 hour (AID 1224881); further: nearly all actives have a fitted effect of over 40% in size; further: potency means the concentration at half of the fitted maximal effect
How it was run: as §1

[11] = A CellTox Green Cytotoxicity Assay to monitor cytotoxicity in HepG2 cells - 0 hour (AID 1224882); further: nearly all actives have a fitted effect of over 35% in size
How it was run: as §4

[12] = A CellTox Green Cytotoxicity Assay to monitor cytotoxicity in HepG2 cells - 32 hour (AID 1224883); further: nearly all actives have a fitted effect of over 50% in size
How it was run: as §4

[13] = A CellTox Green Cytotoxicity Assay to monitor cytotoxicity in HEK293 cells - 8 hour (AID 1224884); further: nearly all actives have a fitted effect of over 35% in size
How it was run: as §1

[14] = qHTS RealTime-Glo MT Cell Viability Assay in HepG2 cells - 16 hour (AID 1224885); further: nearly all actives have a fitted effect of over 50% in size
How it was run: as §5

[15] = qHTS RealTime-Glo MT Cell Viability Assay in HEK293 cells - 24 hour (AID 1224886); further: nearly all actives have a fitted effect of over 50% in size; further: potency means the concentration at half of the fitted maximal effect
How it was run: as §2

[16] = qHTS RealTime-Glo MT Cell Viability Assay in HEK293 cells - 8 hour (AID 1224887)
How it was run: as §3

[17] = A CellTox Green Cytotoxicity Assay to monitor cytotoxicity in HEK293 cells - 16 hour (AID 1224888); further: nearly all actives have a fitted effect of over 35% in size
How it was run: as §1

[18] = qHTS RealTime-Glo MT Cell Viability Assay in HepG2 cells - 0 hour (AID 1224889); further: nearly all actives have a fitted effect of over 50% in size; further: potency means the concentration at half of the fitted maximal effect
How it was run: as §5

[19] = A CellTox Green Cytotoxicity Assay to monitor cytotoxicity in HepG2 cells - 8 hour (AID 1224890); further: nearly all actives have a fitted effect of over 45% in size
How it was run: as §4

[20] = qHTS RealTime-Glo MT Cell Viability Assay in HepG2 cells - 8 hour (AID 1224873); further: nearly all actives have a fitted effect of over 55% in size
How it was run: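 HepG2 cells mixed with RealTime-Glo MT reagents (NanoLuc plus cell-permeant prosubstrate) were seeded at 600 cells/well, incubated 5 h at 37 C/5% CO2, then pinned with compounds in DMSO; nonlytic luminescence tracked viability during 40 h treatment.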
On the % scale 0 is the no-effect control and ±100 the full control effect.

CC(=O)[C@@]1(O)CC[C@H]2[C@@H]3C[C@H](C)C4=CC(=O)C=C[C@]4(C)[C@@]3(F)[C@@H](O)C[C@@]21C
inactive: Potency [1] | max response [3] -3.14% | Potency [4] | Potency [5] | Potency [6] | Potency [7] | Potency [8] | Potency [10] | Potency [11] | Potency [12] | Potency [13] | Potency [14] | Potency [16] | Potency [17] | Potency [19]
27.5 µM (active) and inactive: Potency [15]
38.9 µM (active) and inactive: Potency [2]
active: Potency [3] 19.5 µM | Potency [9] 5.49 µM and 3.01 µM | Potency [18] 347 nM and 1.34 µM

CNC[C@H](O)c1ccc(O)c(O)c1
inactive: Potency [1] | Potency [2] | Potency [20] | max response [3] 2.12% and 11.8% | Potency [4] | Potency [5] | Potency [6] | Potency [7] | Potency [8] | Potency [9] | Potency [11] | Potency [13] | Potency [14] | Potency [15] | Potency [16] | Potency [17] | Potency [18] | Potency [19]

CCC(=O)O[C@H]1[C@H](O[C@@H]2[C@@H](C)[C@H](O[C@H]3C[C@@](C)(OC)[C@@H](O)[C@H](C)O3)[C@@H](C)C(=O)O[C@H](CC)[C@@](C)(O)[C@H](O)[C@@H](C)C(=O)[C@H](C)C[C@@]2(C)O)O[C@H](C)C[C@@H]1N(C)C
inactive: Potency [2] | Potency [20] | max response [3] -5.5% | Potency [5] | Potency [6] | Potency [7] | Potency [8] | Potency [9] | Potency [11] | Potency [12] | Potency [13] | Potency [15] | Potency [17] | Potency [18] | Potency [19]
28.9 µM (active) and inactive: Potency [1] | Potency [10]

O=C(O)CCCC(=O)O
inactive: Potency [1] | Potency [2] | Potency [20] | max response [3] -2.98% and 4.62% | Potency [4] | Potency [5] | Potency [6] | Potency [7] | Potency [8] | Potency [9] | Potency [11] | Potency [12] | Potency [13] | Potency [15] | Potency [16] | Potency [17] | Potency [18] | Potency [19]

OC[C@@H](O)[C@@H](O[C@@H]1O[C@H](CO)[C@H](O)[C@H](O)[C@H]1O)[C@H](O)[C@@H](O)CO
inactive: Potency [1] | Potency [2] | Potency [20] | max response [3] 5.89% and 2.02% | Potency [4] | Potency [5] | Potency [6] | Potency [7] | Potency [8] | Potency [9] | Potency [13] | Potency [15] | Potency [16] | Potency [17] | Potency [18] | Potency [19]

Cc1cccc(Nc2ccccc2C(=O)O)c1C
inactive: Potency [1] | Potency [2] | Potency [20] | max response [3] -11.8% and 1.92% | Potency [4] | Potency [5] | Potency [6] | Potency [7] | Potency [8] | Potency [9] | Potency [12] | Potency [13] | Potency [14] | Potency [15] | Potency [16] | Potency [17] | Potency [18] | Potency [19]

COC(=O)C(C)Oc1ccc(Oc2ncc(C(F)(F)F)cc2Cl)cc1 (stereo unspecified)
inactive: Potency [1] | Potency [20] | max response [3] -25% | Potency [4] | Potency [5] | Potency [6] | Potency [7] | Potency [8] | Potency [9] | Potency [10] | Potency [12] | Potency [13] | Potency [17] | Potency [18] | Potency [19]

Cc1ccc2c(c1)C(=O)OC2=O
inactive: Potency [1] | Potency [2] | max response [3] 5.67% and 0.571% | Potency [4] | Potency [5] | Potency [6] | Potency [7] | Potency [8] | Potency [9] | Potency [10] | Potency [11] | Potency [12] | Potency [13] | Potency [14] | Potency [15] | Potency [17] | Potency [18] | Potency [19]

CN(Cc1cnc2nc(N)nc(N)c2n1)c1ccc(C(=O)N[C@@H](CCC(=O)O)C(=O)O)cc1
inactive: Potency [1] | Potency [2] | Potency [4] | Potency [5] | Potency [6] | Potency [7] | Potency [8] | Potency [9] | Potency [10] | Potency [13] | Potency [17] | Potency [18] | Potency [19]
active: Potency [3] 49 nM and 53.5 nM

CC1=CC(C)(C)Nc2ccccc21
inactive: Potency [2] | max response [3] 5.64% and -19.8% | Potency [4] | Potency [5] | Potency [6] | Potency [7] | Potency [8] | Potency [9] | Potency [10] | Potency [11] | Potency [13] | Potency [15] | Potency [16] | Potency [17] | Potency [18] | Potency [19]

COC(=O)CC(=O)OC
inactive: Potency [1] | Potency [2] | max response [3] 2.65% and 1% | Potency [4] | Potency [5] | Potency [6] | Potency [7] | Potency [8] | Potency [9] | Potency [10] | Potency [11] | Potency [12] | Potency [13] | Potency [15] | Potency [16] | Potency [17] | Potency [18] | Potency [19]

O=S1(=O)CCCO1
inactive: Potency [1] | Potency [2] | max response [3] 5.89% and 10.2% | Potency [4] | Potency [5] | Potency [6] | Potency [7] | Potency [8] | Potency [9] | Potency [12] | Potency [13] | Potency [14] | Potency [15] | Potency [17] | Potency [18] | Potency [19]

NCCOCCO
inactive: Potency [1] | Potency [2] | max response [3] 6.45% and 5.26% | Potency [4] | Potency [5] | Potency [6] | Potency [7] | Potency [8] | Potency [9] | Potency [11] | Potency [12] | Potency [13] | Potency [14] | Potency [15] | Potency [17] | Potency [18] | Potency [19]
